Experimental data published in PubChem BioAssay (NCATS).
Results filed as inconclusive are left out. A call without a number means that no potency is given here. The source made the active and inactive calls. The call rests on the fitted dose curve; in most records, active means well fitted curve in the direction sought with a large enough effect; inconclusive means small, poorly fitted or top-dose-only effect, or another doubt; inactive means no such curve, though single readings can be large; an effect the other way counts as inactive or inconclusive.

Tested on: Zika virus NS2B-NS3 protease
Assay: Primary screen GU AMC qHTS for Zika virus inhibitors (AID 1347154); further: nearly all actives have a fitted effect of over 70% in size
Details: Zika NS2B-NS3 unlinked protease, AMC fluorogenic substrate; series mostly up to 54.1 µM
Procedure, shortened: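 Fluorogenic AMC-substrate cleavage by noncovalent NS2B-NS3 protease complex (25 nM, pH 8.0 Tris buffer with Tween 20) followed for 15 minutes at room temperature (~20% conversion). Percent inhibition from ex340/em450 signal change, fitted by 4-parameter Hill equation.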
Potency means the concentration at half of the fitted maximal effect.

Q: Which Potency does the source give for `N/C(=N\N=C\c1ccc(Cl)cc1)N/N=C/c1ccc(Cl)cc1` here?
A: inactive

Q: With `O=C1c2cccc3c2[C@H](CCC3)CN1[C@@H]1CN2CCC1CC2` as the molecule, how does the Potency read?
A: inactive

Q: For `CCN(CC)CCOC(=O)C(Cc1cccc2ccccc12)CC1CCCO1` (stereo not drawn), which Potency is on record?
A: inactive

Q: With `Cc1nc(-c2ccc(Cl)cc2)oc1COC(C)(C)C(=O)O` as the molecule, how does the Potency read?
A: inactive

Q: Which Potency does the source give for `O=C(Nc1ncc([N+](=O)[O-])s1)c1cccs1` here?
A: inactive

Q: Which Potency does the source give for `CC(C)Nc1cccnc1N1CCN(C(=O)c2cc3cc(NS(C)(=O)=O)ccc3[nH]2)CC1` here?
A: inactive

Q: With `CC[N+](C)(CC)CCOC(=O)C(O)(c1ccccc1)C1CCCCC1` (stereo not drawn) as the molecule, how does the Potency read?
A: inactive

Q: Which Potency does the source give for `CCc1oc2ccccc2c1C(=O)c1cc(I)c(O)c(I)c1` here?
A: 28.7 µM (active)

Q: Which Potency does the source give for `C[C@@H](O)[C@H]1C(=O)N2C(C(=O)O)=C([C@H]3CCCO3)S[C@H]12` here?
A: inactive

Q: With `NCCNC(=O)c1ccc(Cl)cn1` as the molecule, how does the Potency read?
A: inactive

Q: For `C=C[C@H]1CN2CC[C@H]1C[C@@H]2[C@@H](O)c1ccnc2ccc(OC)cc12`, which Potency is on record?
A: inactive

Q: For `O=C(O)C(Cc1cc(I)c(O)c(I)c1)c1ccccc1` (stereo not drawn), which Potency is on record?
A: inactive

Q: Which Potency does the source give for `O=C(Nc1cccc(C2=NCCN2)c1)Nc1cccc(C2=NCCN2)c1` here?
A: inactive

Q: For `C[C@]12CCC(=O)C=C1C=C[C@@H]1[C@@H]2CC[C@@]2(C)[C@H]1CC[C@@]21CCC(=O)O1`, which Potency is on record?
A: inactive

Q: Which Potency does the source give for `COc1ccccc1N1CCN(CCCCNC(=O)c2ccc(-c3ccc(C(C)=O)cc3)cc2)CC1` here?
A: inactive

Q: Which Potency does the source give for `CC(C)NCC(O)c1ccc2ccccc2c1` (stereo not drawn) here?
A: inactive

Q: With `CC[C@]12CCCN3CCc4c(n(c5ccccc45)C(=O)C1)[C@@H]32` as the molecule, how does the Potency read?
A: inactive

Q: With `Cn1c(=O)c2[nH]c(Br)nc2n(C)c1=O` as the molecule, how does the Potency read?
A: inactive

Q: With `CN(C)CCN1C(=O)c2ccccc2N(C)c2ccccc21` as the molecule, how does the Potency read?
A: inactive

Q: For `O=C(Nc1ccc([N+](=O)[O-])cc1)Nc1ccc([N+](=O)[O-])cc1`, which Potency is on record?
A: inactive

Q: Which Potency does the source give for `CC(=O)OCC(=O)[C@H]1CC[C@H]2[C@@H]3CCC4=CC(=O)CC[C@]4(C)[C@H]3CC[C@]12C` here?
A: inactive

Q: Which Potency does the source give for `O=C(O)CCNC(=O)c1ccccc1` here?
A: inactive

Q: With `Cc1cc(NS(=O)(=O)c2ccc(N)cc2)nc(C)n1` as the molecule, how does the Potency read?
A: inactive

Q: For `CCN(CC)CCOC(=O)C1(c2ccccc2)CCCC1`, which Potency is on record?
A: inactive

Q: With `N#CCC(=O)NN` as the molecule, how does the Potency read?
A: inactive

Q: Which Potency does the source give for `CCOC(=O)C(C#N)=C(c1ccccc1)c1ccccc1` here?
A: inactive

Q: Which Potency does the source give for `CCCCC(CC)COC(=O)/C=C/c1ccc(OC)cc1` (stereo not drawn) here?
A: inactive

Q: For `O=C1[C@H](CC[C@H](O)c2ccc(F)cc2)[C@@H](c2ccc(O)cc2)N1c1ccc(F)cc1`, which Potency is on record?
A: inactive

Q: For `Oc1c(Cl)cc(Cl)c(Cl)c1Cc1c(O)c(Cl)cc(Cl)c1Cl`, which Potency is on record?
A: 7.94 µM (active)

Q: For `CCCCCCCC/C=C\CCCCCCCCN`, which Potency is on record?
A: inactive

Q: For `Cc1ccccc1OCC(O)CO` (stereo not drawn), which Potency is on record?
A: inactive

Q: Which Potency does the source give for `CCCc1ncc(C[n+]2ccccc2C)c(N)n1` here?
A: inactive

Q: Which Potency does the source give for `COc1ccc(C(=O)c2ccccc2O)c(O)c1` here?
A: inactive

Q: Which Potency does the source give for `C/C=C/C=N/NC(=O)c1ccncc1` here?
A: inactive

Q: Which Potency does the source give for `COc1cc(C(=O)N2CCCCCCC2)cc(OC)c1OC` here?
A: inactive

Q: With `CN1CCC(OC(c2ccccc2)c2ccccc2)CC1` as the molecule, how does the Potency read?
A: inactive

Q: For `COC(=O)C(c1ccccc1Cl)N1CCc2sccc2C1` (stereo not drawn), which Potency is on record?
A: inactive

Q: With `C=C[C@H]1CN2CC[C@H]1C[C@H]2[C@H](O)c1ccnc2ccc(OC)cc12` as the molecule, how does the Potency read?
A: inactive

Q: With `CC(=O)Nc1ccc(OCC(O)CNC(C)C)cc1` (stereo not drawn) as the molecule, how does the Potency read?
A: inactive

Q: With `COc1ccc(C(Cl)=C(c2ccc(OC)cc2)c2ccc(OC)cc2)cc1` as the molecule, how does the Potency read?
A: inactive

Tested on: not listed separately
Assay: Confirmatory screen NINDS Rhodamine qHTS for Zika virus inhibitors (AID 1347161); further: nearly all actives have a fitted effect of over 60% in size
Details: purified enzyme assay, Rhodamine110 substrate fluorescence, 15 min; series mostly up to 114 µM
Procedure, shortened: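 Rhodamine110-peptide cleavage (1.5 µM substrate) by 25 nM linked NS2B-NS3 enzyme at pH 8.0 (Tris, Tween 20), after 15 min RT preincubation with compounds; 15-min fluorescence change normalized to controls and Hill-fitted.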

Q: With `O=C(O)C(Cc1cc(I)c(O)c(I)c1)c1ccccc1` (stereo not drawn) as the molecule, how does the Potency read?
A: 50.1 µM (active)

Q: With `Oc1c(Cl)cc(Cl)c(Cl)c1Cc1c(O)c(Cl)cc(Cl)c1Cl` as the molecule, how does the Potency read?
A: 3.55 µM (active)

Q: For `C=C[C@H]1CN2CC[C@H]1C[C@H]2[C@H](O)c1ccnc2ccc(OC)cc12`, which Potency is on record?
A: inactive
